Test results: PubChem BioAssay (Tox21)
Results filed as inconclusive are left out. The source made the active and inactive calls. Unless noted, the call rests on the fitted dose curve.

Legend:
[1] = Nuclear factor erythroid 2-related factor 2/antioxidant responsive element (Nrf2/ARE) small molecule agonists: qHTS cell viability counter screen in human keratinocytes (AID 1919968; active means well fitted curve in the direction sought with a large enough effect in the repeat runs; an effect the other way counts as inactive or inconclusive; further: nearly all actives have a fitted effect of over 55% in size)
How it was run: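 KeratinoSens cells (HaCaT keratinocytes stably carrying an ARE-luciferase reporter) were seeded at 1,500 cells/well and rested 5 h at 37 C/5% CO2. They were then exposed to compounds in DMSO for 23 h. Viability was read by CellTiter-Fluor fluorescence after 1 h.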

[2] = Nuclear factor erythroid 2-related factor 2/antioxidant responsive element (Nrf2/ARE) small molecule agonists: luciferase reporter gene qHTS assay in human keratinocytes (AID 1919969); further: nearly all actives have a fitted effect of over 35% in size
[3] = molecular target: Gonadotropin-releasing hormone receptor (Homo sapiens) (UniProt P30968); assay: Human gonadotropin-releasing hormone receptor (GnRHR) small molecule agonists, calcium flux assay in GnRHR-HEK293 cells (AID 1920063); further: nearly all actives have a fitted effect of over 35% in size
How it was run: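 HEK293 cells stably expressing human GnRHR were plated 18 h at 37 °C, loaded with calcium dye 1 h at 37 °C, then given compound in agonist mode; fluorescence (Ex/Em 480/540) read kinetically for 3 min at 1 s intervals.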

[4] = molecular target: KiSS-1 receptor (Homo sapiens) (UniProt Q969F8); assay: Human kisspeptin (KISS1R) small molecule agonists, calcium flux assay in KISS1R-HEK293 cells (AID 1920064; active means well fitted curve in the direction sought with a large enough effect in the repeat runs; an effect the other way counts as inactive or inconclusive)
How it was run: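 HEK293 cells stably expressing human KISS1R were plated 18 h at 37 °C, loaded with calcium dye for 1 h at 37 °C, then given compound by pin tool. Fluorescence (Ex/Em 480/540) was read kinetically for 3 min.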

[5] = G protein-coupled receptor (GPCR) small molecule agonists, calcium flux assay: HEK293 wild type cell line counter screen (AID 1920065)
How it was run: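 Cells were plated and cultured 18 h at 37 C/5% CO2, then loaded with calcium dye for 1 h at 37 C. Compounds in DMSO were pin-transferred in agonist mode, and fluorescence (Ex/Em 480/540) was read kinetically for 3 min at 1 s intervals.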

[6] = p53 small molecule agonists, cell-based qHTS assay with human liver microsomes (AID 1963577);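 further: p53 response element beta-lactamase reporter cells with liver microsomes plus NADPH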
How it was run: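 With metabolic activation: human liver microsomes (0.5 mg/mL final) plus NADPH (0.5 mg/mL final) added alongside compounds to p53RE-bla cells; 16 h 37 C exposure; beta-lactamase read by LiveBLAzer fluorescence.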

[7] = p53 small molecule agonists, cell-based qHTS assay with rat liver microsomes (AID 1963578)
How it was run: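 Metabolic activation by rat liver microsomes and NADPH, each 0.5 mg/mL final, added right after compounds to p53RE-bla reporter cells (4,000/well, plated 5 h earlier). 16 h at 37 C, then LiveBLAzer substrate for 2 h at room temperature in the dark; fluorescence read-out.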

[8] = p53 small molecule agonists, cell-based qHTS assay with human liver microsomes: qHTS cell viability counter screen (AID 1963579); further: nearly all actives have a fitted effect of over 45% in size
How it was run: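 Metabolic activation used human liver microsomes and NADPH, both 0.5 mg/mL final, over 16 hours at 37 C on p53RE-bla cells (4,000/well). Cytotoxicity measured by CellTiter-Glo luminescence, 30 min at room temperature.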

[9] = p53 small molecule agonists, cell-based qHTS assay with rat liver microsomes: qHTS cell viability counter screen (AID 1963580); further: nearly all actives have a fitted effect of over 45% in size
How it was run: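 In HCT-116 cells carrying a p53 response element-bla reporter, compounds were metabolically activated in situ by rat liver microsomes with NADPH over 16 h. Cell ATP content then served as the cytotoxicity measure.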

[10] = p53 small molecule agonists, cell-based qHTS assay: qHTS cell viability counter screen (AID 1963581); further: nearly all actives have a fitted effect of over 45% in size
How it was run: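 p53RE-bla HCT-116 cells were exposed to compounds for 16 h at 37 C; after the beta-lactamase FRET read in the same wells, CellTiter-Glo was added and luminescence (intracellular ATP) read after 30 min at room temperature.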

[11] = p53 small molecule agonists, cell-based qHTS assay (AID 1963582; active means well fitted activation curve with a large enough effect in the signal ratio in the repeat runs, not every such curve was filed as active; the % refers to the signal ratio)
How it was run: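 p53RE-bla beta-lactamase reporter cells rested 5 h at 37 C/5% CO2, then received compounds in DMSO by pin transfer and were incubated 16 h at 37 C. LiveBLAzer B/G FRET substrate was loaded for 2 h at room temperature before fluorescence reading.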

[12] = molecular target: 5-hydroxytryptamine receptor 2A (Homo sapiens) (UniProt P28223); assay: 5-hydroxytryptamine receptor 2A (HTR2A) small molecule antagonists, cell-based qHTS assay (AID 1963586); further: nearly all actives have a fitted effect of over 45% in size
How it was run: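 Antagonist-mode intracellular calcium assay: DOI (4 nM) added after 5 min compound pre-incubation at room temperature to dye-loaded HTR2A-CHO cells. Fluorescence followed for 3 min, sampled every second.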

[13] = molecular target: 5-hydroxytryptamine receptor 2A (Homo sapiens) (UniProt P28223); assay: 5-hydroxytryptamine receptor 2A (HTR2A) small molecule agonists, cell-based qHTS assay (AID 1963587); further: nearly all actives have a fitted effect of over 30% in size
How it was run: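 HTR2A-CHO cells, plated 18 h at 37 C/5% CO2, dye-loaded 1 h at 37 C; compounds in DMSO added by pin tool (agonist mode). Intracellular calcium flux read as kinetic fluorescence on FDSS over 2 min at 1 s intervals.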

[14] = molecular target: Muscarinic acetylcholine receptor M1 (Homo sapiens) (UniProt P11229); assay: Cholinergic receptor muscarinic 1 (CHRM1) small molecule agonists, cell-based qHTS assay (AID 1963589); further: nearly all actives have a fitted effect of over 35% in size
How it was run: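 CHO cells stably expressing human CHRM1, seeded 18 h at 37 C/5% CO2, dye-loaded 1 h at 37 C, then given compound in agonist mode; intracellular calcium fluorescence read kinetically at 1 s intervals. Fifteen concentrations, three independent runs.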

[15] = cAMP Responsive Elements (CRE) small molecule agonists, cell-based qHTS assay (AID 1963590)
How it was run: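 CRE-bla HEK 293T cells in DMEM with 10% dialyzed FBS, NEAA, pyruvate and 25 mM HEPES were plated 18 h at 37 C/5% CO2, then exposed to compounds in DMSO for 3 h before LiveBLAzer B/G FRET substrate addition.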

[16] = cAMP Responsive Elements (CRE) small molecule antagonists, cell-based qHTS assay (AID 1963591; active means well fitted inhibition curve with a large enough effect in the signal ratio in the repeat runs, not every such curve was filed as active; the % refers to the signal ratio)
How it was run: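 CRE-bla HEK293T cells were plated 18 h at 37 °C/5% CO2, pinned with compound in DMSO, then stimulated with NKH477 at 0.25 uM final for 3 h. LiveBLAzer B/G FRET substrate was added and plates incubated 2 h at room temperature.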

[17] = molecular target: Beta-2 adrenergic receptor (Homo sapiens) (UniProt P07550); assay: Adrenergic beta2 receptor (ADRB2) small molecule antagonists, cell-based qHTS assay (AID 1963592); further: series mostly up to about 92 µM; nearly all actives have a fitted effect of over 50% in size
How it was run: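 Cells (CHO, stable ADRB2 overexpression) incubated 18-20hr at 37C; compounds added from DMSO; agonist mix (1nM isoproterenol, 100uM IBMX, 25uM Ro-20-1724) added; 0.5hr RT; d2-cAMP and anti-cAMP-cryptate added; 1hr RT; 665/615 nm read.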

[18] = molecular target: D(2) dopamine receptor (Homo sapiens) (UniProt P14416); assay: Dopamine D2 receptor (DRD2) small molecule agonists, cell-based qHTS assay (AID 1963594); further: nearly all actives have a fitted effect of over 35% in size
How it was run: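 HEK293 cells stably expressing DRD2 were cultured 24 h at 37 C, then given Ro20-1724 (0.1 mM final) and compounds for 10 min at room temperature. NKH477 (200nM) was then added for 30 min. cAMP was read by HTRF.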

[19] = molecular target: D(2) dopamine receptor (Homo sapiens) (UniProt P14416); assay: Dopamine D2 receptor (DRD2) small molecule antagonists, cell-based qHTS assay (AID 1963595; active means well fitted inhibition curve with a large enough effect in the signal ratio in the repeat runs, with a control signal flat; the % refers to the signal ratio)
How it was run: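 Stable D2 receptor HEK293 line, 24 h after seeding. Compound preincubated 10 min, then quinpirole (12 nM) with forskolin analogue NKH477 (200 nM), 30 min, room temperature. Detection by time-resolved FRET of cAMP.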

[20] = molecular target: Muscarinic acetylcholine receptor M1 (Homo sapiens) (UniProt P11229); assay: Cholinergic receptor muscarinic 1 (CHRM1) small molecule antagonists, cell-based qHTS assay (AID 1963588); further: nearly all actives have a fitted effect of over 40% in size
How it was run: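 CHRM1-CHO calcium-flux assay, antagonist mode. Cells were seeded 18 h, dye-loaded 1 h at 37 C and given compound for 5 min at RT, then acetylcholine was added at 50nM. FDSS fluorescence was read 3 min; 15 concentrations, three runs.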

Measured: Potency

5-hydroxytryptamine receptor 2A (Homo sapiens), sequence (P28223 whole entry, looked up): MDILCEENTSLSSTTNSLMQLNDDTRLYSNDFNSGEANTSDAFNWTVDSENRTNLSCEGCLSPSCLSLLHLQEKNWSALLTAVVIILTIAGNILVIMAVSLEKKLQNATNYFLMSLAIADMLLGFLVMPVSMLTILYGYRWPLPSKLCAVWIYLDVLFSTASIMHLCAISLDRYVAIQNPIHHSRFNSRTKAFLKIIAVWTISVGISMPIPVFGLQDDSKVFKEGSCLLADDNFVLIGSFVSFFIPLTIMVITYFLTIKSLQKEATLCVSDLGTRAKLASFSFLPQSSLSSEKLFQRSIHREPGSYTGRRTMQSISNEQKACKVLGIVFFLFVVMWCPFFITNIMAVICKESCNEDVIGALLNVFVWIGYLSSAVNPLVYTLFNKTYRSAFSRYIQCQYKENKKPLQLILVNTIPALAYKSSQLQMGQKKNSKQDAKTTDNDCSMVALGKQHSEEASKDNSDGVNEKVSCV
Muscarinic acetylcholine receptor M1 (Homo sapiens), sequence (P11229 whole entry, looked up): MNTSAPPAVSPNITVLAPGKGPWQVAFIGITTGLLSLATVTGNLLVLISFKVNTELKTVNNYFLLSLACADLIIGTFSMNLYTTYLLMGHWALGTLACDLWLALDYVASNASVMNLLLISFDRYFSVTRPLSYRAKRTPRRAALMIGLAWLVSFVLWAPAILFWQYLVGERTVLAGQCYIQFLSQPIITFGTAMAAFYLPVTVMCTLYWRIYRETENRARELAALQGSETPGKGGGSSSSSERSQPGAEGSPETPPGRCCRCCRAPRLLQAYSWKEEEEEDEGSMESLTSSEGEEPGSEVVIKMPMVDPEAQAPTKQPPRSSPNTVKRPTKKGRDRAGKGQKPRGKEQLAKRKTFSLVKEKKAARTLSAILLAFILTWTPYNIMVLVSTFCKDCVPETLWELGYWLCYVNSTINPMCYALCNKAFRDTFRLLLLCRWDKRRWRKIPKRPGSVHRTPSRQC
KiSS-1 receptor (Homo sapiens), sequence (Q969F8 whole entry, looked up): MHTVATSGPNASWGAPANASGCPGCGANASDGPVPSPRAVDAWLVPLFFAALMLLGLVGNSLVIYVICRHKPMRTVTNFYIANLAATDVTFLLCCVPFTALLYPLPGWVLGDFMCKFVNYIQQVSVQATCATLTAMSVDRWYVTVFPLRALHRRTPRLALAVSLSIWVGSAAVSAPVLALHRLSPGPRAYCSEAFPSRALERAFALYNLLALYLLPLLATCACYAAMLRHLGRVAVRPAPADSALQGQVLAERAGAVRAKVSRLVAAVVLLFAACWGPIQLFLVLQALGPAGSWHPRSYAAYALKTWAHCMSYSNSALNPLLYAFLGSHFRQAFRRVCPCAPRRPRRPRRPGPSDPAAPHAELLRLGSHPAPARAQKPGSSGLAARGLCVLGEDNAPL
D(2) dopamine receptor (Homo sapiens), sequence (P14416 whole entry, looked up): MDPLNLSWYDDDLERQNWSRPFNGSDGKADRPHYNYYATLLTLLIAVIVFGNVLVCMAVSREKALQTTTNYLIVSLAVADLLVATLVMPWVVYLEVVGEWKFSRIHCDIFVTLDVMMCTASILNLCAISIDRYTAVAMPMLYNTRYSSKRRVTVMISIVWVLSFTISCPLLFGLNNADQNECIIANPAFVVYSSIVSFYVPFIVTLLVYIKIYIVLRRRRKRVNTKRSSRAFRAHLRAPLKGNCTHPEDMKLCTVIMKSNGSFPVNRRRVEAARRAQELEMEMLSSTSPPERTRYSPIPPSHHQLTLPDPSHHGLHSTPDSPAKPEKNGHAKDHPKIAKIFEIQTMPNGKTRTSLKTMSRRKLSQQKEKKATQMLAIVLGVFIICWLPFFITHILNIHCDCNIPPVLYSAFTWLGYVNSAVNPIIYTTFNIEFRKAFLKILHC
Beta-2 adrenergic receptor (Homo sapiens), sequence (P07550 whole entry, looked up): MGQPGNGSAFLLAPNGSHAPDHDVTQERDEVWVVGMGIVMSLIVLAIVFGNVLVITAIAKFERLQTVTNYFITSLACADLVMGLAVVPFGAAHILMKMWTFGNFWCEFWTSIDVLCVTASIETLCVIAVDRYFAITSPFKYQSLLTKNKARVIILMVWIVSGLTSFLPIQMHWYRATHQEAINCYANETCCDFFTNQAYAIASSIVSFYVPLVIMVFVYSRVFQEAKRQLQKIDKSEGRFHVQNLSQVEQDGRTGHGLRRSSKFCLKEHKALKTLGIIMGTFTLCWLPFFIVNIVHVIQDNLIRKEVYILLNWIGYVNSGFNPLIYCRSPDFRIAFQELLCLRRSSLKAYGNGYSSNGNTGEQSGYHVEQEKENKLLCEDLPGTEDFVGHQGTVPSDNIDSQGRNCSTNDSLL
Gonadotropin-releasing hormone receptor (Homo sapiens), sequence (P30968 whole entry, looked up): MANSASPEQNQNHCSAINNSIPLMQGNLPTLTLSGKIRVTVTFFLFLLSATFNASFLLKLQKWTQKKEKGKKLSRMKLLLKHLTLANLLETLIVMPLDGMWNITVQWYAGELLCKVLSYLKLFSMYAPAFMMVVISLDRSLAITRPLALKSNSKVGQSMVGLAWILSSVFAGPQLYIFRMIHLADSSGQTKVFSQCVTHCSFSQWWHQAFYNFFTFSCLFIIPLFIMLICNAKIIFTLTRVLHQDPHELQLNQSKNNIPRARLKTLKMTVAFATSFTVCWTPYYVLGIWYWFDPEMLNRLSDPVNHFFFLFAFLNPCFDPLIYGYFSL

Cc1ccc(/C=N/n2c(-c3ccccc3)csc2=S)cc1
inactive: [1] | [2] | [3] | [4] | [5] | [6] | [7] | [8] | [9] | [10] | [11] | [12] | [13] | [14] | [15] | [16] | [17] | [18] | [19]

CCCCC(CC)CN (stereo not given)
inactive: [1] | [2] | [3] | [4] | [5] | [6] | [7] | [8] | [9] | [10] | [11] | [12] | [13] | [14] | [15] | [16] | [17] | [18] | [19]

O=C(CCBr)N1CCN(C(=O)CCBr)CC1
inactive: [1] | [2] | [3] | [4] | [5] | [6] | [7] | [8] | [9] | [10] | [11] | [12] | [20] | [14] | [15] | [16] | [17] | [18] | [19]

CC(C)=CCC[C@@](C)(O)[C@H]1CC=C(C)CC1
inactive: [1] | [2] | [3] | [4] | [5] | [6] | [7] | [8] | [9] | [10] | [11] | [12] | [14] | [15] | [16] | [17] | [18] | [19]
